Screen size: about 69,000 compounds; about 8,600 (12%) showed an effect of 50% or more. This is one part of a sample in which strong results are shown more often than they occur.

The test system of the assay is Plasmodium berghei. In words: Screen against P. berghei liver stage (PbLuc), transformed with Luciferase, at 10uM. It counts as functional, HepG2. The conditions noted are these: tested at 10 uM.
For `CNC(=O)CN1CCC(c2nn(C)c(=O)n2-c2ccccc2)CC1`, the INHIBITION worked out at 53.7%. For `NCc1cnn(-c2ccccc2C(=O)NCCc2ccccn2)c1`, the INHIBITION was 24.4%. For `COc1cc2c(cc1CNC(=O)C(C)n1ccnc1C(C)C)CCC2` (stereo not given) the value was 26.5%; for `CCOCCNC(=O)c1cccc(Cn2nc(C)cc2C)c1`, -89.3%; for `Cc1cc(C(=O)N2CC[C@](C)(O)[C@H](C)C2)c(C)n1C`, -12.2%. With `COC(=O)C(NC(=O)c1cc(C)ccc1C)c1cccnc1` (stereo not given), the INHIBITION is 32.2%. Take `CNC(=O)Cc1ccc(NC(=O)NC2(c3cccc(F)c3)CC2)cc1`: the INHIBITION was 9%. On to `COCC[C@]1(O)CCN(Cc2nc(C)c(C)s2)C[C@H]1C`, for which the INHIBITION is reported as -47.4%. With `CC(c1ccc(Br)cc1)N1CCCN(C(N)=O)CC1` (stereo not given), the INHIBITION is 12.3%. Take `O=C(NC1CCCC1)c1cc(Cn2cnc3ccccc32)on1`: the INHIBITION is reported as 5.8%. For `Cc1nn(C)c(C)c1C1COCCN1C(=O)c1ccc(Cl)o1` (stereo not given) the value was -16%; for `CN1[C@@H]2CC[C@H]1CN(C(=O)c1nnc3n1CCCC3)CC2`, -151%; for `COc1ccc(CC(=O)N2C[C@@H]3COC[C@]3(CN(C)C)C2)cc1`, 35.3%. With `CC(C)c1nn(C)c(Cl)c1CNC1CCOc2ccccc21` (stereo not given), the INHIBITION is on record as 53.3%.

Consider `COc1cccc(-c2nc3c([nH]2)CC(C)(C)CNC3=O)c1OC`, for which the INHIBITION is 30.7%. As to `CN(Cc1cn2c(n1)CN(C(=O)CC1CC1)CC2)Cc1ccco1`, the INHIBITION is recorded as 30.1%. As to `Cc1oc(-c2ccsc2)nc1CN1CCCC(c2ccnn2C)C1` (stereo not given), the INHIBITION was determined as 66.3%. `CC(NCc1ccccc1O)c1ccc(-n2ccnc2)cc1` (stereo not given): the INHIBITION is 61.9%.

For the molecule `CCOCCNC(=O)Nc1cccc(-c2nccn2C)c1`, the INHIBITION was -21.8%. As for `COc1cccc(CNC(=O)C(C)n2ccnc2C(C)C)c1OC` (stereo not given), the INHIBITION came to 62.1%. For `Fc1cnc(N2CC[C@@H]3O[C@@H](COCc4ccccn4)CC[C@@H]32)nc1` the value was 18.5%. In the case of `Cc1nn(C)c(C)c1CN(C)CC1(O)CCCN(C)C1` (stereo not given), the INHIBITION came to 5.18%.

Turning to `COC(=O)c1ccc(Cn2nc(C)cc2C)cc1`, the INHIBITION stood at -60.4%.

Turning to `CCNC(=O)NC(=O)CNC1(c2noc(C)n2)CCCC1`, the INHIBITION was 43.8%. For the molecule `COc1ccc(C2CCCCCN2CCCNS(C)(=O)=O)cc1` (stereo not given), the INHIBITION is on record as 0.914%. For `CCCc1nc(NCCc2ccccc2)c2c(n1)c(C)nn2CC` the value was 43.7%; for `CC(C)C(=O)N1CC2(CCN(CC(C)(C)C)CC2)C1`, 1.34%; for `Cn1ccnc1CNc1nccc(-c2ncnn2C)n1`, -29%. Consider `CCNC(=O)C1CCN(c2cc(-c3ccccc3)nc3cc(C)nn23)C1` (stereo not given), for which the INHIBITION was found to be 56.5%. For `CC(C)(C)C(=O)N1CCCC1c1cc(CO)[nH]n1` (stereo not given) the value was 3.585%; for `c1cc(OCc2ccc3c(c2)OCCO3)ccc1CNC1CC1`, 25.3%; for `CN(C)c1ccc(CNC(=O)NCCc2ccccn2)cn1`, -22.9%. Consider `Cc1nc[nH]c1CN1CCc2nc3scc(C)c3c(=O)n2CC1`, for which the INHIBITION is on record as 26.8%.

Consider `NC(=O)CCN1CCC(C(=O)c2cc(F)ccc2F)CC1`, for which the INHIBITION is recorded as 18.2%. For `CSCC(C)(O)CNC(=O)c1cc(Br)ccc1Cl` (stereo not given) the value was 55.4%; for `Cc1c(CNC2CCN(c3ccccc3OC(F)F)C2)cnn1C` (stereo not given), 5.64%.

Consider `CS(=O)(=O)c1cncnc1C1CCCNC1` (stereo not given), for which the INHIBITION was 20.4%. For `Cc1noc(C)c1-c1nc(C2CCCN(C(=O)CCN)C2)ccc1CO` (stereo not given) the value was -10.2%; for `NC(=O)CCSc1ccccc1NCc1ccc(Cl)s1`, 75.7%.

For the molecule `NCCCC(=O)NCC1(O)CCN(c2ccnc3cccnc23)C1` (stereo not given), the INHIBITION came out at 8.3035%.

Turning to `CCS(=O)(=O)N1C[C@H]2CN(Cc3cccc(C)c3)C(=O)[C@H]2C1`, the INHIBITION was -1.36%. `O=C1NCCN1C1CCCN(Cc2nnc(-c3ccc(F)cc3)o2)C1` (stereo not given): the INHIBITION is on record as 20.1%.

For `COc1ccc(CN2CCC3(CC(=O)N(c4cccc(F)c4)C3)C2)cc1` (stereo not given), the INHIBITION is given as 21.1%.

For `CC(C)=CCN1CCN(C(=O)c2cc(C(C)C)on2)[C@H]2CS(=O)(=O)C[C@H]21`, the INHIBITION is reported as 17.7%. `Cc1ccccc1C(O)c1ccncc1` (stereo not given): the INHIBITION was 1.95%. For `Cc1noc2nc(C3CCN(Cc4cccnc4)CC3)cc(C(F)F)c12` the value was 48.3%; for `Cc1nc(-c2noc3ccc(C(=O)NCCN4CCOCC4)cc23)co1`, 63%. For `c1cc2n(n1)CC(CNCc1ccc(OC3CCCC3)nc1)CN2` (stereo not given) the value was 41.5%; for `O=C(C1CCC1)N1C[C@@H]2CN(Cc3ccncc3)C(=O)[C@@H]2C1`, 50.3%; for `O=C([C@H]1C[C@H]2OCC[C@H]2N(C(=O)c2ccnnc2)C1)N1CCCCO1`, 19.5%.

For `CCC(NC(=O)C1CCN(S(C)(=O)=O)CC1)c1ccc(C)c(C)c1` (stereo not given), the INHIBITION came out at 58.5%. For `CC(C)CC(=O)N1CCCCC(NC(=O)CCc2cccnc2)C1` (stereo not given) the value was 34.4%; for `COc1cc(C(=O)NS(=O)(=O)c2cccc(C#N)c2)cc(OC)c1Br`, 34.7%; for `COCCN1CCC2(CCCN(C(=O)c3cncn3C)C2)CC1`, 49.7%. For `Cc1nc(CN(C)c2nccc(N(C)C)n2)cs1` the value was 51.5%.

Values taken from ChEMBL document CHEMBL4513216, “Probing the Open Global Health Chemical Diversity Library for Multistage-Active Starting Points for Next-Generation Antimalarials” (ACS Infect Dis, 2020).
